30 sequences from paper PMC9838217, “Structure of SALL4 zinc finger domain reveals link between AT-rich DNA binding and Okihiro syndrome” can be followed below.

What all share (assay): HT-SELEX; high values mean tight binding
Settings in all cases: protein: recombinant; vector His6-GST; dsDNA, one strand shown

The target in one test is T1, SALL4 ZFC4 WT (HT-SELEX) (Mus musculus, UniProt Q8BX22 870-940).
T1 sequence: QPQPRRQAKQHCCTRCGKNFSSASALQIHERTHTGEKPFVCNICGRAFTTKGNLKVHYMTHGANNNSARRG
In short, it runs like this: (§1)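 Purified recombinant mouse SALL4 zinc finger cluster 4 (residues 870–940, 1 µg) and library DNA (1.5 µg first cycle, 200 ng later) were incubated for 10 min at room temperature in 100 µl of 10 mM Tris–HCl pH 7.5, 50 mM NaCl, poly(dI-dC) and DTT. After Ni2+ bead capture and up to 6 triplicate cycles of selection, DNA was MiSeq-sequenced and scanned for 6-mers. Binding signal is the fold change in each canonical k-mer's read fraction relative to the initial random library.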

In test [1] the target is T2, SALL4 ZFC4 R900W (HT-SELEX) (Mus musculus, UniProt Q8BX22 870-940, R900W).
T2 sequence: T1 sequence with R31W
A digest of the protocol:
as §1

For test [2], the target named is T3, SALL4 ZFC4 G921D (HT-SELEX) (Mus musculus, UniProt Q8BX22 870-940, G921D).
T3 sequence: T1 sequence with G52D
In short, it runs like this: as §1

Numbering of substitutions follows the chain as printed.

For ATCGCA, the binding signal in the test with SALL4 ZFC4 WT (HT-SELEX) came out at 0.515 ± 0.00556 fold-change vs cycle 0; in test [1] it was 0.522 ± 0.0161 fold-change vs cycle 0; in test [2], 0.667 ± 0.0619 fold-change vs cycle 0.
With ATTCGA, the results for the binding signal (in the test with SALL4 ZFC4 WT (HT-SELEX); in test [1]; in test [2]) were 1.07 ± 0.0464 fold-change vs cycle 0, 1.15 ± 0.0515 fold-change vs cycle 0 and 1.2 ± 0.0363 fold-change vs cycle 0, respectively.
For TCCAGA, the binding signal with SALL4 ZFC4 WT (HT-SELEX) came out at 0.807 ± 0.0459 fold-change vs cycle 0; in test [1], 0.894 ± 0.029 fold-change vs cycle 0; in test [2], 0.927 ± 0.0563 fold-change vs cycle 0.
In the case of ACCTAA, the binding signal with SALL4 ZFC4 WT (HT-SELEX) came to 1.36 ± 0.0814 fold-change vs cycle 0; in test [1] it was 1.46 ± 0.0702 fold-change vs cycle 0; in test [2] it was 1.37 ± 0.0509 fold-change vs cycle 0.
For CCGAAG, in that order: 0.38 ± 0.0225 fold-change vs cycle 0, 0.441 ± 0.0244 fold-change vs cycle 0 and 0.553 ± 0.046 fold-change vs cycle 0.
Consider GGGTTA, for which the figures for the binding signal (in the test with SALL4 ZFC4 WT (HT-SELEX); in test [1]; in test [2]) were 0.864 ± 0.0423 fold-change vs cycle 0, 0.939 ± 0.0501 fold-change vs cycle 0 and 0.958 ± 0.0312 fold-change vs cycle 0, respectively.
For TAAATA, in that order: 3.77 ± 0.207 fold-change vs cycle 0, 2.47 ± 0.107 fold-change vs cycle 0 and 2.11 ± 0.184 fold-change vs cycle 0.
On to ACTTAA, for which the binding signal is 1.95 ± 0.0715 fold-change vs cycle 0 with SALL4 ZFC4 WT (HT-SELEX), 2.12 ± 0.103 fold-change vs cycle 0 in test [1] and 1.85 ± 0.222 fold-change vs cycle 0 in test [2].
Take TATATA: the binding signal with SALL4 ZFC4 WT (HT-SELEX) is 5.68 ± 0.781 fold-change vs cycle 0; in test [1], 2.55 ± 0.233 fold-change vs cycle 0; in test [2] it was 2.17 ± 0.291 fold-change vs cycle 0.
Turning to AATTAA, the binding signal with SALL4 ZFC4 WT (HT-SELEX) turned out to be 3.49 ± 0.279 fold-change vs cycle 0; in test [1] it was 2.6 ± 0.189 fold-change vs cycle 0; in test [2], 2.2 ± 0.282 fold-change vs cycle 0.
In the case of TATGGA, the binding signal is 1.65 ± 0.0906 fold-change vs cycle 0 with SALL4 ZFC4 WT (HT-SELEX), 1.46 ± 0.0813 fold-change vs cycle 0 in test [1] and 1.37 ± 0.0965 fold-change vs cycle 0 in test [2].
ATCGAG: the figures for the binding signal (in the test with SALL4 ZFC4 WT (HT-SELEX); in test [1]; in test [2]) were 0.776 ± 0.0249 fold-change vs cycle 0, 0.873 ± 0.0248 fold-change vs cycle 0 and 0.967 ± 0.0375 fold-change vs cycle 0, respectively.
Take CGATAC: the binding signal in the test with SALL4 ZFC4 WT (HT-SELEX) was found to be 0.695 ± 0.052 fold-change vs cycle 0; in test [1] it was 0.793 ± 0.033 fold-change vs cycle 0; in test [2] it was 0.902 ± 0.0425 fold-change vs cycle 0.
On to TGGACA, for which the results for the binding signal (in the test with SALL4 ZFC4 WT (HT-SELEX); in test [1]; in test [2]) were 0.662 ± 0.0418 fold-change vs cycle 0, 0.761 ± 0.0205 fold-change vs cycle 0 and 0.847 ± 0.0377 fold-change vs cycle 0, respectively.
As for CATTAG, the binding signal in the test with SALL4 ZFC4 WT (HT-SELEX) was found to be 1.317 ± 0.00537 fold-change vs cycle 0; in test [1], 1.45 ± 0.0172 fold-change vs cycle 0; in test [2], 1.39 ± 0.0502 fold-change vs cycle 0.
For CGAAGA, in that order: 0.723 ± 0.0365 fold-change vs cycle 0, 0.802 ± 0.0443 fold-change vs cycle 0 and 0.859 ± 0.0315 fold-change vs cycle 0.
For CGAGAG, the binding signal in the test with SALL4 ZFC4 WT (HT-SELEX) came to 0.428 ± 0.0305 fold-change vs cycle 0; in test [1] it was 0.515 ± 0.0447 fold-change vs cycle 0; in test [2] it was 0.628 ± 0.0528 fold-change vs cycle 0.
For ACCCAT, in that order: 0.847 ± 0.0456 fold-change vs cycle 0, 0.916 ± 0.0414 fold-change vs cycle 0 and 0.954 ± 0.0193 fold-change vs cycle 0.
Turning to AAGCAG, the binding signal with SALL4 ZFC4 WT (HT-SELEX) worked out at 0.683 ± 0.026 fold-change vs cycle 0; in test [1], 0.821 ± 0.0507 fold-change vs cycle 0; in test [2] it was 0.85 ± 0.0183 fold-change vs cycle 0.
For the sequence TATTGA, the binding signal with SALL4 ZFC4 WT (HT-SELEX) amounted to 2.22 ± 0.167 fold-change vs cycle 0; in test [1], 2 ± 0.134 fold-change vs cycle 0; in test [2], 1.83 ± 0.179 fold-change vs cycle 0.
With CGGAAG, the binding signal in the test with SALL4 ZFC4 WT (HT-SELEX) was found to be 0.465 ± 0.0113 fold-change vs cycle 0; in test [1] it was 0.58 ± 0.0281 fold-change vs cycle 0; in test [2] it was 0.707 ± 0.0759 fold-change vs cycle 0.
Take ACTGAT: the binding signal in the test with SALL4 ZFC4 WT (HT-SELEX) amounted to 1.4 ± 0.115 fold-change vs cycle 0; in test [1] it was 1.51 ± 0.108 fold-change vs cycle 0; in test [2] it was 1.43 ± 0.137 fold-change vs cycle 0.
For ATAACA, in that order: 2.52 ± 0.194 fold-change vs cycle 0, 2.06 ± 0.122 fold-change vs cycle 0 and 1.83 ± 0.192 fold-change vs cycle 0.
Consider CCGTTC, for which the binding signal stood at 0.364 ± 0.0226 fold-change vs cycle 0 in the test with SALL4 ZFC4 WT (HT-SELEX), 0.435 ± 0.0276 fold-change vs cycle 0 in test [1] and 0.511 ± 0.0586 fold-change vs cycle 0 in test [2].
Take CGTTAC: the binding signal came to 0.817 ± 0.0239 fold-change vs cycle 0 with SALL4 ZFC4 WT (HT-SELEX), 0.932 ± 0.0341 fold-change vs cycle 0 in test [1] and 0.941 ± 0.0136 fold-change vs cycle 0 in test [2].
Turning to AGACAA, the values for the binding signal (with SALL4 ZFC4 WT (HT-SELEX); in test [1]; in test [2]) were 1.15 ± 0.0323 fold-change vs cycle 0, 1.28 ± 0.0792 fold-change vs cycle 0 and 1.26 ± 0.0604 fold-change vs cycle 0, respectively.
Consider CCGTAC, for which the results for the binding signal (with SALL4 ZFC4 WT (HT-SELEX); in test [1]; in test [2]) were 0.377 ± 0.0221 fold-change vs cycle 0, 0.458 ± 0.015 fold-change vs cycle 0 and 0.544 ± 0.0408 fold-change vs cycle 0, respectively.
For AAATTA, in that order: 3.81 ± 0.372 fold-change vs cycle 0, 2.45 ± 0.183 fold-change vs cycle 0 and 2.13 ± 0.261 fold-change vs cycle 0.
On to CGATGA, for which the binding signal with SALL4 ZFC4 WT (HT-SELEX) amounted to 0.734 ± 0.0173 fold-change vs cycle 0; in test [1], 0.797 ± 0.0326 fold-change vs cycle 0; in test [2] it was 0.875 ± 0.0214 fold-change vs cycle 0.
In the case of CTCCTC, the binding signal with SALL4 ZFC4 WT (HT-SELEX) was 0.611 ± 0.00845 fold-change vs cycle 0; in test [1], 0.705 ± 0.0481 fold-change vs cycle 0; in test [2] it was 0.774 ± 0.0379 fold-change vs cycle 0.
